According to PubChem BioAssay AID504942 (Broad Institute, 2011):
Results with a measured potency or affinity are listed apart. Unmarked numbers belong to inactive results. No rule for the calls is given here.

Assay: toxicity to human HeLa cells – cell-based, 48 h, plate reader, cherry-picks, cytotoxicity control, dose response (AID 504942)
Conditions: series mostly up to 38 µM; activity change, negative = toxicity: at the top concentration

| SMILES | activity change, negative = toxicity [%] |
| --- | --- |
| O=C1C=C(c2cccc(Cl)c2)C[C@@H](c2ccc(F)cc2)C1 | -6.13 |
| COc1ccc(CNCc2cccc(Cl)c2)cc1 | 1.45 |
| CCOC(=O)c1cnc(-c2ccccc2)nc1N | -7.36 |
| COc1ccc(/C=C/C(=O)c2ccoc2)cc1 | -7.19 |
| COC(=O)c1ccc(NC(=S)N2CCCC2)cc1 | -4.47 |
| Clc1cccc(CNCCCSc2ncccn2)c1 | -19.5 |
| Cc1ccc2scc(CN3CCCC3)c2c1 | -6.04 |
| N#CC(c1ccc(Cl)cc1)c1ccc(Cl)nn1 (centres undefined) | -6.72 |
| O=C(NCC1CC1)c1cc([N+](=O)[O-])cc([N+](=O)[O-])c1 | 2.77 |
| CCOC(=O)c1cc2c(s1)-c1c(C)cccc1OC2 | -19.9 |
| O=C1N[C@@H](Cc2ccccc2)[C@@H](c2ccco2)O1 | 4.94 |
| CCOC(=O)c1ccc(N2Cc3ccccc3C2=N)cc1 | 3.25 |
| Clc1ccc2scc(CN3CCCC3)c2c1 | 6.28 |
| C#CCSc1ncc(-c2ccccc2)cn1 | -1.75 |
| CC(C)(C)NC(=O)c1cc(Cl)ccc1[N+](=O)[O-] | -3.32 |
| N#CC(c1ccc(Cl)nn1)c1ccc(Cl)cc1Cl (centres undefined) | 2.16 |
| CSc1nnc(-c2ccc([N+](=O)[O-])cc2)o1 | 8.43 |
| CCOC(=O)CCCn1ncn2c(cc3occc32)c1=O | 7.49 |
| O=C1C2C(C(=O)N1Cc1ccco1)C1C=CC2C12CC2 (centres undefined) | 8.3 |
| Cc1ccc2nc(-c3ccc4c(c3)OCCO4)cn2c1 | -0.368 |
| COC(=O)c1cc(-c2ccc(Br)cc2)on1 | -2.78 |
| CCNC(=O)COc1ccc2ccccc2c1 | 8.76 |
| Cc1cc(C)nc(N(C#N)Cc2cccc([N+](=O)[O-])c2)n1 | 2.83 |
| N#CN(Cc1ccccc1)Cc1ccccc1 | -1.87 |
| CCCNS(=O)(=O)c1ccc(OC)c(Cl)c1Cl | 1.84 |
| CCOC(=O)CC(C#N)c1cn(C)c2ccccc12 (centres undefined) | 2.88 |
| Cc1ccc(S(=O)c2ccc(C)cc2)cc1 | 7.24 |
| C=CCOC(=O)c1ccc(-n2cnc(C)n2)nc1 | 1.26 |
| O=[N+]([O-])c1ccc(N2CCCCC2)cc1 | -11 |
